Screening results (PubChem BioAssay)
Most compounds without a hit are left out; they make up all but 6.2% or so of the library.
ATXN viability – Viability Counterscreen for Primary qHTS for Inhibitors of ATXN expression. 400,000 tested, 0.49% active. Potency, µM (series often up to 56.7 µM), actives largely listed as cytotoxic. S2 cells (HEK-293 line with an ATXN2-luciferase reporter) viability, CellTiter-Fluor protease fluorescence, 24 h; note: nearly all actives have a fitted effect of over 40% in size
ATXN2 expr inh – Primary qHTS for Inhibitors of ATXN expression; 360,000 tested, 0.72% active; Potency, µM (series often up to 57 µM), for inactives: at the top dose activity change, negative = inhibition, actives largely listed as inhibitors; HEK-293 ATXN2-luciferase reporter, luminescence, 24 h; note: % is set by controls: 0 for no effect and ±100 for the full control effect; nearly all actives have a fitted effect of over 55% in size
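qHTS (up to 57 uM final) was run with 24 h compound exposure of reporter cells at 37 °C. Each well was multiplexed: SteadyGlo luminescence measured ATXN2-luciferase expression after a fluorogenic Gly-Phe-AFC viability readout (25 uM final).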
KB-3-1 cytotox – qHTS assay for MDR1-selective chemotherapeutics: Primary screen using the parental adenocarcinoma cell KB-3-1 | KB-3-1 viability, CellTiter-Glo ATP luminescence, 72 h | Potency, µM (doses to about 46.1 µM), usual class: cytotoxic | 400,000 tested, 1.4% active; note: % is set by controls: 0 for no effect and ±100 for the full control effect; nearly all actives have a fitted effect of over 60% in size
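Parental KB-3-1 adenocarcinoma cells in phenol-red-free DMEM with 10% FBS were pin-treated with compounds at several concentrations, incubated 72 h at 37 °C, and viability read by CellTiter-Glo luminescence; concentration-effect curves were fitted after normalization.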
HT1080 IDH1KD tx – qHTS for induction of synthetic lethality in tumor cells producing 2HG: qHTS for the HT-1080-IDH1KD cell line | Potency, µM (top dose mostly 46.1 µM), without a hit: at the top dose activity, negative = toxicity, usual class: cytotoxic | 360,000 tested, 2% active | HT-1080 IDH1 knockdown viability, ATP luminescence, 48 h;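 note: 0% = DMSO wells and -100% = cell-free medium wells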
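CellTiter-Glo luminescence after 48 h compound exposure at 37 degrees C of IDH1-knockdown HT-1080 cells in 5% FBS RPMI. %Activity scaled between DMSO wells and cell-free media wells, with curves fitted and assigned curve classes.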
HT1080-NT tox – qHTS for induction of synthetic lethality in tumor cells producing 2HG: qHTS for the HT-1080-NT fibrosarcoma cell line. 360,000 tested, 1.6% active. Potency, µM (highest dose often 46.1 µM), inactives show at the highest dose activity, negative = less viability, usual class: cytotoxic. HT-1080-NT fibrosarcoma viability, CellTiter-Glo ATP luminescence, 48 h;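 note: NT is the 2HG producing partner of a matched IDH1 knockdown line; 0% = DMSO-treated cells and -100% = media-only wells without cells; nearly all actives have a fitted effect of over 55% in size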
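Viability by CellTiter-Glo luminescence after 48 h compound exposure at 37C of HT-1080-NT cells (750/well, RPMI, 5% FBS). % activity scaled between DMSO wells and medium-only wells, then curve-fitted and categorized by curve class.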
KB-V1 MDR tox – qHTS assay for MDR1-selective chemotherapeutics: Primary screen using the drug-selected MDR subline cells KB-V1; KB-V1 MDR cells viability, CellTiter-Glo, 72 h; Potency, µM (series often up to 46.1 µM), hits mostly cytotoxic; 400,000 tested, 3.4% active; AID 1347076, 2019; note: % is set by controls: 0 for no effect and ±100 for the full control effect; nearly all actives have a fitted effect of over 60% in size
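Cytotoxicity via CellTiter-Glo luminescence after 72 h compound exposure at 37 degrees C. Cells: drug-selected KB-V1 line, DMEM phenol-red free plus 10% FBS. Compounds tested at multiple concentrations; normalized data fitted to concentration-effect curves.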
An asterisk follows results filed as active; i = inactive; ? = inconclusive; · = no result shown; ! = not confirmed by another sample; [ ] = remark or other dose. Calls come from the whole dose curve; as a rule, active = well fitted curve in the direction sought with a large enough effect; inconclusive = small, poorly fitted or top-dose-only effect, or another doubt; inactive = no such curve, though single readings can be large; an effect the other way counts as inactive or inconclusive. Potency is the fitted concentration of half-maximal effect.

SMILES | ATXN viability | ATXN2 expr inh | KB-3-1 cytotox | HT1080 IDH1KD tx | HT1080-NT tox | KB-V1 MDR tox
O=C1OC2(c3ccc(O)cc3Oc3cc(O)ccc32)c2ccccc21 | ? | 0% | · | · | · | ·
O=C(NC(=Nc1nc2ccccc2o1)NC(=O)c1ccccc1)c1ccccc1 | i | 36% | i | -2% | 19% | i
COc1cc(/C=C/C(=O)N2CCC=CC2=O)cc(OC)c1OC | 10µM* | 10µM* | ? | 4.1µM* | 5.8µM* | ?
C=CCn1cnc2c(c1=O)c1nc3ccccc3nc1n2/N=C/c1cc(OC)c(OC)c(OC)c1 | i | ? | i | ? | ? | ?
O=C1C(=O)N(CCS(=O)(=O)c2ccccc2)c2ccc(Cl)cc21 | i | -14% | 16µM* | ? | ? | i
CSc1nc(SCC(=O)NC(c2ccccc2)c2ccccc2)c2c3c(sc2n1)CN(C)CC3 | 28µM* | 20µM* | ? | ? | -28% | ?
O=C(CSc1nc2ccccc2c(=O)n1Cc1ccco1)N1CCCCCC1 | i | -17% | ? | ? | -21% | 18µM*
CCN1CCN(c2cc(C(C)(C)C)nc3c(-c4ccccc4)c(C)nn23)CC1 | ? | 5% | i | 13µM* | ? | i
Cc1nc(NC(=O)c2ccc(Cl)cc2)sc1Cc1ccc2c(c1)OCO2 | i | -9% | 9.2µM* | 6.5µM* | 10µM* | 4.6µM*
CC(=O)Nc1cccc(-c2cnc(NC(C)=O)cn2)c1 | i | -6% | 18µM* | ? | -10% | i
CC(O)(c1ccc(F)c(F)c1)c1nc(-c2ccc(F)c(Cl)c2)cs1 (centres undefined) | i | -26% | i | ? | 33µM* | i
O=C(COC(=O)c1ccccc1C(=O)c1ccc(Cl)c([N+](=O)[O-])c1)NC1CC1 | 28µM* | ? | 8.2µM* | 4.6µM* | 6.5µM* | i
COc1ccc(S(=O)(=O)Oc2ccc3cccc(N)c3c2)cc1 | i | 2% | ? | -27% | -23% | ?
NS(=O)(=O)c1ccc(CCNc2nn3c(-c4cccc(OC(F)(F)F)c4)cnc3s2)cc1 | ? | 25µM* | ? | 8.2µM* | 8.2µM* | i
CCOC(=O)c1[nH]c(C)c(C(=O)OCC(=O)NC(C)c2ccc(F)cc2)c1C (centres undefined) | i | · | 1.8µM* | 3.7µM* | 3.7µM* | i
O=[N+]([O-])c1c(NCCCO)cc(SCc2ccco2)c2nonc12 | · | 0% | i | ? | -25% | i
COc1ccc2c(c1)c1c(c(=O)n(Cc3ccccc3)c(=O)n1Cc1cc(C)ccc1C)n2C | i | 14% | i | · | · | i
O=C(Nc1ccccc1NC(=O)NC1CCCCC1)NC1CCCCC1 | ? | 20µM* | ? | 5% | -4% | i
Cc1ccccc1-n1ncc2c(SCC(=O)NC3CCCC3)ncnc21 | i | -15% | i | -9% | -4% | ?
COc1cccc(-c2cc(C(=O)Nc3ccccc3)c3ccccc3n2)c1 | i | 20% | i | 9% | -1% | ?
CCCn1nnc(NC(=O)c2ccc(Br)cc2)n1 | i | 37% | i | ? | 1% | i
CC(=O)Nc1ccc(S(=O)(=O)N2CCN(CC(O)COc3ccc4ccccc4c3)CC2)cc1 (centres undefined) | ? | ? | i | ? | 0.71µM* | ?
COc1ccc(CNCCC(c2ccc(F)cc2)c2ccc(OC(C)C)cc2)cc1OC (centres undefined) | ? | ? | ? | ? | 23µM* | ?
CCOc1ccc(NS(=O)(=O)c2ccc3c(c2)oc(=O)n3C)cc1 | i | 1% | i | 6% | -1% | 15µM*
Cc1ccc(S(=O)(=O)Nc2ccccc2N2CCCCC2)cc1 | ? | -25% | ? | ? | ? | ?
SMILES | ATXN viability | ATXN2 expr inh | KB-3-1 cytotox | HT1080 IDH1KD tx | HT1080-NT tox | KB-V1 MDR tox
CCOc1ccccc1/C=C(/NC(=O)c1ccccc1)C(=O)NC(C)c1ccccc1 (centres undefined) | i | 6% | i | 2% | -1% | ?
O=C(NCC(c1cccs1)N1CCOCC1)c1cn(-c2ccccc2)nc1-c1ccc(Cl)cc1 (centres undefined) | i | ? | ? | -29% | -16% | 7.3µM*
N#Cc1cccc(NC(=O)CCNS(=O)(=O)c2ccc3c(c2)CCN3C(=O)C2CC2)c1 | i | -18% | i | · | · | ?
COc1ccc(NC2=C(Cl)C(=O)N(CCc3ccccc3)C2=O)c(OC)c1 | i | 42% | i | -2% | 0% | 13µM*
C=C1C(=O)C=C2CN(C(=O)c3ccccc3)[C@@](Cc3ccc(F)cc3)(C(=O)OC)[C@@H]12 | 4.5µM* | 3.2µM* | 5.2µM* | 5.8µM* | 12µM* | 4.6µM*
Cc1cc(Br)ccc1OCCCCN1CCCCC1 | i | -20%[11.3 µM] | i | ? | 21µM* | ?
Nc1nc(=O)n([C@@H]2O[C@H](CO)[C@@H](O)[C@@H]2F)cc1I | i | -4% | · | · | · | ·
COc1ccc(C(=O)N(Cc2cc(OC)c(OC)c(OC)c2)C2CCS(=O)(=O)C2)cc1Cl (centres undefined) | i | 4% | i | · | · | i
CCOc1ccc(Br)cc1S(=O)(=O)Nc1ccc(C(=O)OCC(=O)N(C)c2ccccc2)cc1 | i | -1% | i | -20% | -22% | i
CCCCN1CC[C@H]2C=CC[C@@H](C(=O)NC3CCCCC3)[C@H]2C1=O | · | · | i | · | · | ?
CCN(CC)CCOc1ccc(/C(=C(/Cl)c2ccccc2)c2ccccc2)cc1 | · | 25µM*! | ? | 18µM*! | 18µM* | ?
COc1ccc(CN2CCN(C(=O)c3ccccc3C(=O)c3ccccc3)CC2)cc1OC | i | 15% | i | -1% | 2% | 16µM*
CC(C)=NOc1cc(NC(=O)CCl)cc([N+](=O)[O-])c1 | 25µM* | ? | 18µM* | 9.2µM* | 5.8µM* | 16µM*
COC(=O)Nc1cccn(Cc2c(Cl)cccc2Cl)c1=O | i | 1% | i | -5% | 2% | i
Cc1sc2c3ccsc3ccc2[n+]1C | i | -15% | i | -21% | -6% | i
CN[C@@H]1CN(c2ccc3c(=O)c(C(=O)O)cn(-c4nccs4)c3n2)C[C@@H]1OC | · | 11µM* | · | · | · | ·
COCCn1c(SCc2csc(-c3ccccc3)n2)nc2ccccc21 | i | -17% | 16µM* | -28% | ? | 8.2µM*
